Laboratory results taken from PubChem BioAssay (NCI).
About 83,000 compounds went through this panel and 20% of them were active in at least one assay; those are over-represented in the sample as a whole.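 Results are percent growth after 48 hours of single-concentration exposure. 100 means growth as in untreated cells, lower positive values show inhibition; negative values down to -100 show cell death.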 Calls of active or inactive are those of the source. Rule for the calls: active = growth percent below 10; inactive = the rest.

test system: EKVX NSCLC; test: NCI-60 one-dose screen, 48 h (100 = growth as untreated, 0 = no growth, -100 = all killed); settings: 10 µM unless noted

SMILES	growth
CCOC(=O)CCC(NC(=O)C(Cc1ccc(N(CCCl)CCCl)cc1)NC=O)C(=O)OCC (configuration not stated)	55.4% (inactive)
COC(=O)[C@@H](C)C[C@H](Cc1ccccc1)NC(=O)c1nc([C@@H](C[C@H](C(C)C)N(C)C(=O)[C@@H](NC(=O)[C@H]2CCCCN2C)C(C)C)OC(C)=O)sc1C(C)C	31.2% (inactive)
CCCC(C)C1(CC)C(=O)NC(=O)N(C)C1=O (configuration not stated)	105% (inactive)
C=CCCCCCCCCC(=O)[O-].C=CCCCCCCCCC(=O)[O-].[Zn+2]	98.7% (inactive)
COc1ccc(C(O)(C(=O)O)c2ccc(OC)cc2)cc1	85% (inactive)
Nc1c(F)cc(-c2nc3cc(F)ccc3[se]2)cc1F	47.6% (inactive)
CC(=O)O[C@@H]1CC[C@]2(C)[C@H]3CC[C@]4(C)C(=O)CC[C@H]4[C@@H]3C[C@@H]3SC(N)=N[C@@]32C1	78.3% (inactive)
N#CC1(C#N)C(c2ccc(N(CCCl)CCCl)cc2)OC23CCCCC2C1(C#N)C(=N)O3 (configuration not stated)	108% (inactive)
CCCCNC(c1ccc(Cl)cc1)C(O)c1ccc(Cl)cc1 (configuration not stated)	53.9% (inactive)
CCOC(=O)[C@@H](C)C[C@H](Cc1ccccc1)NC(=O)c1csc([C@@H](C[C@H](C(C)C)N(C)C(=O)[C@H](CC)NC(=O)[C@H]2CCCCN2C)OC(C)=O)n1	38.6% (inactive)
C[Se]C(=O)c1ccccc1OC(C)=O	33.2% (inactive)
ClC1=C(Cl)C(Cl)(C2(Cl)C(Cl)=C(Cl)C(Cl)=C2Cl)C(Cl)=C1Cl	5.58% (active)
CN[C@@]1(c2ccccc2Cl)CCCC[C@@H]1NCC1CCCO1 (some centres not stated)	99.2% (inactive)
COc1cc2c(cc1OCc1ccccc1)C(CC(C)C)=[N+](C)CC2	68.6% (inactive)
CC(=O)O[C@H]1CC[C@H]2[C@@H]3CC=C4c5nc(-c6ccccc6)sc5CC[C@]4(C)[C@H]3CC[C@]12C	79.6% (inactive)
N#CC1(c2ccccc2)CCN(Cc2ccccc2)CC1	96.2% (inactive)
COc1ccc(/C=C\c2cc(OC)c(OC)c(OC)c2)cc1OCC(=O)Nc1nc2ccc(OC(F)(F)F)cc2s1	77% (inactive)
CC(C)(C)C(=O)OCOP(=O)(NCc1ccccc1)C1CCCN(O)C1=O (configuration not stated)	67.3% (inactive)
CC(=O)Nc1ccc(NC(=O)c2ccc([As](O)O)cc2)cc1	110% (inactive)

SMILES	growth
O[C@H](CN1CC1)[C@@H](O)CN1CC1	94.6% (inactive)
Cc1cc(C)c(CBr)c(C)c1	103% (inactive)
CCOP1(=O)CC(C)=C(Cl)C(P(=O)(OCC)OCC)C1 (configuration not stated)	109% (inactive)
CC12CCC3C(CCC4=CC(=O)CCC43CF)C1CCC2=O (configuration not stated)	94.8% (inactive)
C=C1[C@@H](C)[C@H]2[C@H](Cc3ccccc3)NC(=O)[C@]23[C@@H](O)/C=C/[C@@](C)(O)C(=O)[C@@H](C)C/C=C/[C@H]3[C@@H]1O	57.2% (inactive)
NC(=O)C(Br)c1ccccc1 (configuration not stated)	109% (inactive)
CCC(=O)Nc1ccc(Cl)c(Cl)c1	98.4% (inactive)
CC[C@H](C)[C@@H]1OC(=O)C(C)(C)[C@H](O)[C@H](Cc2ccccc2)OC(=O)[C@H](C(C)C)OC(=O)[C@@H](NC(=O)c2cccc(NC=O)c2O)[C@@H](C)OC1=O	29.9% (inactive)
NC(=S)c1cn(C2OC(CO)C(O)C2O)c2ncnc(N)c12 (configuration not stated)	-4.9% (active)
Nc1ncnc2n[nH]nc12	66.7% (inactive)
COc1cc(/C=C/[N+](=O)[O-])cc(OC)c1	59.4% (inactive)
Clc1cccc(NCOOC2(OOCNc3cccc(Cl)c3)CCCCCC2)c1	89% (inactive)
Brc1ccc2c(c1)c(-c1nc(-c3c[nH]c4ncccc34)cs1)cn2CCN1CCOCC1	43.5% (inactive)
O=C1C(Cl)=C(N2CCOCC2)C(=O)c2ccccc21	96.9% (inactive)
CC1=C(CCCNS(C)(=O)=O)C2=C(C)C3(CC3)[C@@](C)(O)C(=O)C2=C1	1.61% (active)
CCN(CCO)C(Cc1ccccc1)c1ccccc1 (configuration not stated)	96.5% (inactive)
CCCCC1(CCC)C(=O)NC(=S)NC1=O	102% (inactive)
CC[C@H](C)[C@H](NC(=O)[C@H]1CCCCN1C)C(=O)N(C)[C@H](CC(=O)c1nc(C(=O)N[C@@H](Cc2ccccc2)C[C@H](C)C(=O)O)cs1)C(C)C	91.5% (inactive)
